High-throughput results deposited in PubChem by National Center for Advancing Translational Sciences (NCATS).
PI4K2A inh: inhibitors of human PI4K2A; Q9BTU6; purified PI4K2A, ADP-Glo luminescence, 1 h; active compounds read low; activity change, negative = inhibition, % at 76.9 µM; 420,000 tested, 0.13% active; in the data active means activity change below about -50%; inconclusive means mostly about -30% to -49%;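 further: -100% = wells without enzyme as full effect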
Target sequence (Q9BTU6 whole entry, looked up): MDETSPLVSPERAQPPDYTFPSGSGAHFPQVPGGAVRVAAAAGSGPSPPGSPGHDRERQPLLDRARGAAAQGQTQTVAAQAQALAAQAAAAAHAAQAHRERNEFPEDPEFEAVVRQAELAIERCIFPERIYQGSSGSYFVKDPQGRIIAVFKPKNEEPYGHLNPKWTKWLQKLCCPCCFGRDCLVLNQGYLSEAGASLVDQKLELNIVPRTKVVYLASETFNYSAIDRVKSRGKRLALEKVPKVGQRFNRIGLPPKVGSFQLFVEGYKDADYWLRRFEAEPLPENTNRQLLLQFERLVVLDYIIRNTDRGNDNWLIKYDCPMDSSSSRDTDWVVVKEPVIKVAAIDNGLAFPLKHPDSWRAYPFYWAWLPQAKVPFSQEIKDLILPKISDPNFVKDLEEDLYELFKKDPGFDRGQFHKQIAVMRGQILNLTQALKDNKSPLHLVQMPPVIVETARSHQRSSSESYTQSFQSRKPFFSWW
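Compounds are screened against recombinant PI4K2A using PI as substrate and ATP, the latter dispensed at 300 microM. Reactions run one hour at ambient temperature before ADP-Glo detection; full inhibition defined by wells lacking enzyme.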
Pin1 inhibitor: inhibitors of human Pin1; Q13526; Pin1 FP peptide displacement, HiFluor488, 10 min; Potency, µM (titrated, usually from 115 µM), without a hit: at the top dose activity, negative = inhibition, actives largely listed as inhibitors; 390,000 tested, 0.009% active; AID 504891; active means well fitted inhibition curve with a large enough effect in the polarisation, with a control signal flat, not every such curve was filed as active; inconclusive means small, poorly fitted or top-dose-only effect, or effect the other way, or a change in a side signal; inactive means no such curve, though single readings can be large or run the other way; the % refers to the polarisation; further: potency means the concentration at half of the fitted maximal effect
Target sequence (Q13526 whole entry, looked up): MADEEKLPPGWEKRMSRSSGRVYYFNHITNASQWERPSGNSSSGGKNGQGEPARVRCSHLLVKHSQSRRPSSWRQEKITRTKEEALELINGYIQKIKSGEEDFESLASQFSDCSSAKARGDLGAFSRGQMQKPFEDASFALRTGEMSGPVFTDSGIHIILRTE
PI5P4K alpha inh: PI5P4K alpha (human) kinase inhibition | P48426 | PI5P4Kalpha enzyme, ADP-Glo luminescence, 60 min; active compounds read low | max response, % | 330,000 tested, 1.2% active | AID 652105; active means max response of -50% or lower; inconclusive means between -30% and -50%; inactive means -30% or higher; further: value at the top dose of about 77 µM
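Quantitative HTS of the MLSMR library against PI5P4Kalpha with substrate. ATP added last at 5 microM final; room temperature, 60 minutes. Remaining ATP depleted, ADP converted and read as luminescence.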
Tb PFK inh: blocks T. brucei phosphofructokinase; O15648; Potency, µM (top dose mostly 57.5 µM), inactives show at the highest dose activity, negative = inhibition, most hits filed as inhibitors; 330,000 tested, 0.17% active; T. brucei PFK, ADP-Glo luminescence;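 further: potency means the concentration at half of the fitted maximal effect; 0% = uninhibited 1x PFK enzyme wells and -100% = no-enzyme wells; nearly all actives have a fitted effect of over 60% in size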
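Compounds were pin-transferred as a titration series up to 57 uM into substrate buffer (0.5 mM F6P, 0.1 mM ATP, pH 8.0), then 1.25 nM PFK was added and reactions ran 45 min before ADP-Glo detection.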
Tb PGK inh: T. brucei PGK inhibition; PGK/GAPDH coupled, Kinase-Glo luminescence, 60 min; Potency, µM (top dose mostly 57.5 µM), without a hit: top-dose activity change, negative = inhibition, hits mostly inhibitors; 380,000 tested, 0.043% active; AID 602233; further: potency means the concentration at half of the fitted maximal effect; nearly all actives have a fitted effect of over 60% in size
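Recombinant glycosomal PGK reaction used 1,3-bisphosphoglycerate generated in-well by GAPDH (100nM final) in 100mM TEA pH 7.6, 5mM MgCl2, 0.01% Tween-20. After 60 minutes at room temperature, ATP was read by Kinase-Glo Plus luminescence end-point.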
ADP-Glo interf: ADP-Glo luciferase interference, PI5P4K counter-screen; Potency, µM (titrated, usually from 76.9 µM), inactives show top-dose activity change, negative = inhibition, usual class: inhibitors; ADP-Glo detection counter-screen, luciferase luminescence, no enzyme; shares compounds with PI5P4K alpha inh; 1,100 tested, under 10 active
The depositor's hits bear a star; i = inactive; ? = inconclusive; / = not tested or not shown. The entries come from a sample that favours hits as a whole. Unless noted, the call rests on the fitted dose curve; in most records, active means well fitted curve in the direction sought with a large enough effect; inconclusive means small, poorly fitted or top-dose-only effect, or another doubt; inactive means no such curve, though single readings can be large; an effect the other way counts as inactive or inconclusive. Unless noted, on the % scale 0 is the no-effect control and ±100 the full control effect.

SMILES	PI4K2A inh	Pin1 inhibitor	PI5P4K alpha inh	Tb PFK inh	Tb PGK inh	ADP-Glo interf
O=C1Nc2ccc(S(=O)(=O)NCc3ccccn3)c3cccc1c23	-1	-8%	-60*	-1%	-13%	-8%
O=C(c1ccc(Br)cn1)N1CCC(Oc2cccnc2)CC1	-4	/	/	/	/	/
COCCCNC(=O)c1ccc2c(=O)n(CC3CCCO3)c(=S)[nH]c2c1 (stereo not given)	-7	-6%	-3	-3%	-5%	-7%
Cc1ccc(C(=O)CSc2ncnc3sc4c(c23)CCCC4)cc1	3	4%	/	1%	/	/
O=C(Nc1ccc(O)c2c(=O)cc(-c3ccccc3Cl)oc12)c1ccc(Cl)c(Cl)c1	0	0%	0	1%	-7%	-6%
CO[C@@H]1[C@@H](OC)[C@H](C)[C@@](O)(CC(=O)O)O[C@H]1[C@H](C)[C@H]1O[C@@]2(CC[C@@](C)([C@H]3CC[C@@](C)([C@@H]4O[C@@H]([C@H]5O[C@](C)(O)[C@H](C)C[C@@H]5C)C[C@@H]4OC4C[C@H](OC)[C@@H](OC)[C@H](C)O4)O3)O2)C[C@H](O)[C@H]1C (stereo not given in full)	-4	/	/	/	/	/
Cc1cc(C)cc(NC(=O)Nc2ccc(-n3ccc(C(F)(F)F)n3)cc2)c1	5	1%	16	-7%	-4%	/
Cc1cc(C)c2nc(-c3ccccn3)cc(C(=O)Nc3ccc(S(=O)(=O)Nc4onc(C)c4C)cc3)c2c1	-3	?	-66*	-13%	-16%	-1%
CCOC(=O)C1=C(C)N=c2s/c(=C\c3ccc(OCC(=O)O)cc3)c(=O)n2C1c1ccccc1 (stereo not given)	-20	9%	?	7%	?	/
CC(C)NC(=O)N[C@H]1C[C@@H]2O[C@@H](CO)CC[C@@H]2O[C@@H]1CCc1ccc(-c2ccc(F)cc2)cc1	4	/	/	/	/	/
CCOc1ccccc1N1CSC2=C(C#N)C(c3c(OC)ccc4ccccc34)CC(=O)N2C1 (stereo not given)	-16	17%	-85*	-30%	4%	-5%
Cc1ccc(C)c(S(=O)(=O)Nc2ccc3oc(C)c(C(=O)O)c3c2)c1	0	?	-95*	-16%	?	-6%
Cc1cc2c(cc1Cl)N(C(=O)Nc1ccc(Oc3cccnc3C)nc1)CC2	-14	/	/	/	/	/
CCCNc1c(F)c(F)c2c(C)c3ccccc3nc2c1F	-17	?	-66*	13%	-1%	-14%
CCOC(=O)[C@@]12CCCC3=C1N(CCC3)C(=O)[C@H]2CC(=O)N1CCSCC1	-7	/	/	/	/	/
COc1ccc(-c2nnn(CC(=O)N(CC(=O)NC3CCCC3)c3ccccc3)n2)cc1OC	-6	1%	-51*	19%	-2%	5%
O=C(Nc1ccc(-c2nc3ncccc3o2)cc1)c1ccco1	-8	?	-53*	-25%	-4%	5%
C/C=C/C=C\C(=O)Nc1cccc(C2=NOC3(C2)C[C@@H](C(N)=O)N(C(=O)/C(C)=C/C)C3)c1 (stereo not given in full)	?	32%	-11	-8%	-13%	/
CCOC(=O)C1=C(C)N=c2s/c(=C/c3cccc([N+](=O)[O-])c3O)c(=O)n2C1c1cc(OC)c(OC)c(OC)c1 (stereo not given)	-1	?	-6	6%	-13%	/
CCN(CC(=O)NC(C)(C)C)Cc1cc(=O)n2c(-c3ccccc3)csc2n1	-8	-2%	-74*	-1%	0%	3%
Cc1ccc(CNC(=O)CSc2ncccn2)cc1	-3	?	?	4%	i	3%
Cc1sc2ncn(CC(=O)N3CCC(C(N)=O)CC3)c(=O)c2c1S(=O)(=O)N1CC(C)CC(C)C1 (stereo not given)	4	?	-90*	5%	-25%	-10%
NC(Cc1ccc(C(F)(F)F)cc1)c1csc(NC(=O)Nc2ccccc2Oc2ccccc2)n1 (stereo not given)	0	/	-50*	/	/	-1%
Fc1ccc(Nc2nc(NCc3ccco3)c3ccccc3n2)cc1	2	?	/	-2%	3%	-2%
Cc1ccc(S(=O)(=O)N2[C@@H](c3ccc(C(C)(C)C)cc3)C(C(=O)O)=CC[C@H]2c2ccc(C(C)C)cc2)cc1	-5	/	-63*	-9%	?	-10%
SMILES	PI4K2A inh	Pin1 inhibitor	PI5P4K alpha inh	Tb PFK inh	Tb PGK inh	ADP-Glo interf
O=C(NCc1cccc(F)c1)Nc1nnc([C@H]2C[C@H](O)[C@@H](CO)O2)s1	-3	/	-50*	/	/	-1%
CCCCCCCCN1C(=O)N2Cc3cc(F)ccc3C2CS1(=O)=O (stereo not given)	3	/	/	/	/	/
CCCN(C(=O)c1cc2c(s1)CCC2)c1c(N)n(Cc2ccccc2)c(=O)[nH]c1=O	-6	?	-66*	-10%	-6%	2%
CC(C)C(OC(=O)CNC(=O)c1ccccc1)C(=O)Nc1cc(C(F)(F)F)ccc1Cl (stereo not given)	/	1%	/	/	/	/
O=S(=O)(c1ccccc1)N1N=C(c2cccs2)CC1c1ccc(Br)cc1 (stereo not given)	0	4%	-55*	-2%	-4%	5%
NC(=O)[C@@H]1CC2(CC(c3cccc(NC(=O)COc4ccc(Cl)cc4)c3)=NO2)CN1C(=O)COc1ccc(Cl)cc1 (stereo not given in full)	3	34%	-7	-14%	-2%	-9%
Nc1[nH]n(-c2ccccc2)c(=O)c1N=Nc1ccccc1[N+](=O)[O-]	7	-9%	/	-6%	i	/
COCCN(CC(=O)NCC1CCCO1)C(=O)CCC(=O)Nc1ccccn1 (stereo not given)	-8	-2%	-51*	1%	-1%	1%
O=C(N/N=C/c1c[nH]c2ccccc12)c1ccccc1	1	-5%	-20	-4%	5%	/
Cc1ccc2c(c1)N(CC(=O)N1CCOCC1)C(=O)C(C)O2 (stereo not given)	3	-1%	0	0%	7%	/
COc1ccc(C(=O)N(Cc2cccs2)Cc2cccs2)c(O)c1	/	-6%	/	/	/	/
COc1ccc(S[C@]2(C(=O)N(C)C)CC(=O)N(C(=O)/C=C/c3ccccc3)[C@@H]2c2ccc(OC)cc2)cc1	1	/	/	/	/	/
COc1c(O)cc2c(c1O)C1OC(CO)C(O)C(O)C1OC2=O (stereo not given)	-2	1%	5	0%	i	/
COc1ccc(CCNC(=O)C2CC(c3cccc(F)c3)=NO2)cc1 (stereo not given)	1	-4%	?	-5%	-1%	-5%
COc1ccc(N2CSC3=C(C#N)C(c4ccc(OC)c(OC)c4)CC(=O)N3C2)c(OC)c1 (stereo not given)	-4	36%	-53*	-8%	-5%	-18%
CCCn1c(=O)c2[nH]c(-c3ccc(S(=O)(=O)O)cc3)nc2n(CCC)c1=O	-1	2%	-82*	-7%	5%	-2%
CCCCC(=O)N(Cc1ccc2c(c1)OCO2)Cc1nc2ccccc2c(=O)[nH]1	-20	-1%	-53*	6%	6%	-10%
COc1ccccc1Cc1c(-c2ccco2)nc2c(C)cc(Br)cn12	?	/	-78*	/	/	-4%
COc1ccc2c([N+](=O)[O-])c(N3CCOCC3)[nH]c2c1	0	/	-1	/	2%	/
CC(C)NC(=O)c1ccc2c3n(nc2c1)-c1ccccc1CO3	-63*	1%	-52*	?	?	?
O=C(NCc1ccc(F)cc1)C1CCCN(c2cnccn2)C1 (stereo not given)	-3	-4%	2	-1%	-9%	/
COc1ccc(N(C(=O)c2ccccc2)S(=O)(=O)c2cccs2)cc1	2	9%	-60*	1%	i	4%
NC(=O)c1ccsc1NC(=O)COC(=O)CNC(=O)c1ccc(F)cc1	14	?	-51*	1%	0%	2%
